High-throughput results from PubChem BioAssay.
M1 PAM: human M1 muscarinic receptor positive allosteric modulators, primary screen, CHO-K1 cells, Fluo-8 calcium fluorescence, 1536-well; Muscarinic acetylcholine receptor M1 (Homo sapiens), P11229; CHO-K1 hM1, ACh EC20; 0% = ACh EC20, 100% = maximal ACh; activation, % at 3 µM; actives 0.088% (n = 360,000); in the data active = activation above about 19%, passing the limit was not always enough
Target sequence (P11229 whole entry, looked up): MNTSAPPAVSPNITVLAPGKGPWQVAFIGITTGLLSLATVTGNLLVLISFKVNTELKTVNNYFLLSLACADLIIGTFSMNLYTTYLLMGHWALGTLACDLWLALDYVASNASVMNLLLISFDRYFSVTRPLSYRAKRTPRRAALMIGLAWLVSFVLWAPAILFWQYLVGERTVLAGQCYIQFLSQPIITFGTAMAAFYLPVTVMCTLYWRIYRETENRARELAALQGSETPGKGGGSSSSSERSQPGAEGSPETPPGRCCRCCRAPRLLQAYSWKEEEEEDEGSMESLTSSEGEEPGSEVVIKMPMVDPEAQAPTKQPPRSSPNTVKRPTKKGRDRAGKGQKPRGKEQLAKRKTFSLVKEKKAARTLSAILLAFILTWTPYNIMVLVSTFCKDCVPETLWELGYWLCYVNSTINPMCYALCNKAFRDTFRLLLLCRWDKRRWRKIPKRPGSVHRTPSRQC
CHO-K1 Ca antag: M1 antagonist counterscreen hit in parental CHO-K1 cells. inhibition, % at 3 µM. actives 0.6% (n = 360,000). ATP-induced calcium, Fluo-8 fluorescence;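 active = inhibition above a per-plate cutoff, the plate's mean sample inhibition plus 3 SD, cut at about 24% in these data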;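 also: 0% = DMSO plus EC80 ATP and 100% = DMSO alone without ATP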
CHO-K1 Ca ag: counter-screen for M1 agonists: effect in parental CHO-K1 cells. Fluo-8 calcium fluorescence; scaled to maximal ATP response, vehicle zero. activation, % at 3 µM. actives 0.48% (n = 360,000). AID 602248, 2012; in the data active = activation above about 15%;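 also: untransfected CHO-K1 host cells lacking M1 receptor as counterscreen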
M1 PAM parental: nonselective calcium activators in parental CHO-K1 cells, primary screen, counter-screen for M1 PAM project, cell-based, Fluo-8 calcium fluorescence, full deck, 1536-well; actives 0.02% (n = 360,000); activation, % at 3 µM; ATP EC20; 0% at ATP EC20, 100% at ATP max; AID 602247, 2012;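 active = activation above the run cutoff, the mean activation of all test compounds plus 3 SD, cut at about 40% in these data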;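 also: peak over basal fluorescence ratio in a 140 s read after ATP addition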
M1 ag: human M1 muscarinic receptor agonists, primary screen, Fluo-8 calcium fluorescence, CHO-K1 cells, HTS. CHO-K1 hM1, agonist mode; 0% DMSO, 100% acetylcholine EC100. activation, % at 3 µM. actives 0.33% (n = 360,000). AID 588814, 2011;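 active = activation above the run's mean compound activation plus 3 SD, cut at about 16% in these data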;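 also: peak over basal fluorescence ratio within a 140 s kinetic read after compound addition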
M1 antag: human M1 muscarinic receptor antagonists, primary screen, CHO-K1 cells, Fluo-8 calcium fluorescence, 1536-well | Muscarinic acetylcholine receptor M1 (Homo sapiens), P11229 | CHO-K1 hM1, ACh EC80 antagonist | actives 1.3% (n = 360,000) | inhibition, % at 3 µM;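 active = percent inhibition above its own plate's cutoff, namely the mean of that plate's compound wells plus 3 SD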;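 also: peak over basal fluorescence ratio during 140 s after agonist addition; 0% = ACh EC80 plus DMSO and 100% = DMSO alone without agonist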
Starred values were filed as active, the others as inactive. An excerpt weighted towards active compounds, which were near 2.4% of everything screened.

Screening Cc1cccc(OCC(=O)Nc2ccc3c(c2)nc(CCN2CCCCC2)n3C)c1 returned M1 PAM -9, CHO-K1 Ca antag 1, CHO-K1 Ca ag 1, M1 PAM parental -3, M1 ag -6 and M1 antag 11.
`COC(=O)C1CCN(Cc2ccc(OCCCN3CCN(c4ccc([N+](=O)[O-])cc4)CC3)cc2)CC1` gave M1 PAM -25, CHO-K1 Ca antag 4, CHO-K1 Ca ag 13, M1 PAM parental 6, M1 ag -5 and M1 antag 48*.
For CCOc1ccc(S(=O)(=O)Nc2ccc(C(=O)NCC(c3ccco3)N(C)C)cc2)cc1 (stereo not drawn) the results were M1 PAM -20, CHO-K1 Ca antag -1, CHO-K1 Ca ag 2, M1 PAM parental 4, M1 ag -5 and M1 antag 32*.
Screening COc1ccc(CC(=O)NC(C)c2nnc(SCC(=O)c3ccc(Br)cc3)n2C)cc1 (stereo not drawn) returned M1 PAM 5, CHO-K1 Ca antag -16, CHO-K1 Ca ag 1, M1 PAM parental 2, M1 ag -9 and M1 antag 2.
COc1ccc(C2=NS(=O)(=O)N(C)C(C(=O)Nc3ccc(F)cc3F)=C2)cc1 was read as M1 PAM 0, CHO-K1 Ca antag -11, CHO-K1 Ca ag 4, M1 PAM parental 19, M1 ag 2 and M1 antag -12.
For COC(=O)c1cc[n+](CC(=O)c2ccccc2)cc1 the results were M1 PAM -1, CHO-K1 Ca antag -11, CHO-K1 Ca ag 0, M1 PAM parental 16, M1 ag 30* and M1 antag -7.
Screening Cc1nn(CC(=O)NCCc2ccco2)c(=O)c2nn(-c3ccccc3)c(C)c12 returned M1 PAM 5, CHO-K1 Ca antag -10, CHO-K1 Ca ag 0, M1 PAM parental 14, M1 ag -4 and M1 antag -6.
Screening O=C(NCCc1ccc(F)cc1)Nc1ccc([N+](=O)[O-])cc1 returned M1 PAM -9, CHO-K1 Ca antag 18, CHO-K1 Ca ag 15, M1 PAM parental -11, M1 ag 1 and M1 antag 28.
For CC(=O)c1c(C)[nH]c(C(=O)OCC(=O)Nc2cccc(S(=O)(=O)N(C)C)c2)c1C the results were M1 PAM 9, CHO-K1 Ca antag -7, CHO-K1 Ca ag 0, M1 PAM parental 1, M1 ag -4 and M1 antag -11.
For Cc1ccc(C(=O)NC2CCN(CC(=O)Nc3ccccc3Cl)CC2)cc1 the results were M1 PAM 9, CHO-K1 Ca antag 0, CHO-K1 Ca ag 16*, M1 PAM parental 5, M1 ag 1 and M1 antag -17.
`CC1(C(=O)NS(=O)(=O)Cc2cccc(Cl)c2)CCN1C(=O)Cc1cccs1` (stereo not drawn) gave M1 PAM 9, CHO-K1 Ca antag -15, CHO-K1 Ca ag 0, M1 PAM parental 8, M1 ag -3 and M1 antag -12.
For CCc1cc(-c2nnn(CCC3COCCO3)c2C(C)(C)O)ccc1-c1cn(CCc2c[nH]c3ccccc23)nn1 (stereo not drawn) the results were M1 PAM -8, CHO-K1 Ca antag -2, CHO-K1 Ca ag 5, M1 PAM parental 8, M1 ag 0 and M1 antag 0.
Screening CCn1c(C)cs/c1=N\C(=S)Nc1ccccc1C returned M1 PAM 4, CHO-K1 Ca antag 24*, CHO-K1 Ca ag 0, M1 PAM parental -14, M1 ag -7 and M1 antag -1.
`O=C(COC(=O)c1cc(-c2cccc(Br)c2)nc2ccccc12)NCC1CCCO1` (stereo not drawn) gave M1 PAM 8, CHO-K1 Ca antag 28*, CHO-K1 Ca ag 0, M1 PAM parental -14, M1 ag 3 and M1 antag 4.
CC1CCCN(c2ccc(C(=O)OCC(=O)N3c4ccccc4Sc4ccccc43)cc2[N+](=O)[O-])C1 (stereo not drawn) was read as M1 PAM -26, CHO-K1 Ca antag 2, CHO-K1 Ca ag 0, M1 PAM parental -5, M1 ag -11 and M1 antag 35*.
C=CCNC(=O)NC(=O)COC(=O)[C@H](C)NS(=O)(=O)c1c(C)c(C)cc(C)c1C was read as M1 PAM 8, CHO-K1 Ca antag -8, CHO-K1 Ca ag 1, M1 PAM parental 15, M1 ag -3 and M1 antag -12.
For NC(=O)c1ccc(-c2ccc(N3C(c4ccsc4)=Cc4ccc(F)cc4C3CC(=O)c3ccco3)cc2)cc1 (stereo not drawn) the results were CHO-K1 Ca antag -16, CHO-K1 Ca ag 1 and M1 PAM parental 12.
`CCn1c(P(C)(=O)O)nc2cc(NC(=O)c3ccccc3Cl)ccc21` gave M1 PAM 2, CHO-K1 Ca antag 24*, CHO-K1 Ca ag 0, M1 PAM parental -13, M1 ag -6 and M1 antag 0.
For COC(=O)c1ccc2[nH]c(C)cc(=O)c2c1 the results were M1 PAM -23, CHO-K1 Ca antag -4, CHO-K1 Ca ag 1, M1 PAM parental 9, M1 ag -6 and M1 antag 69*.
For CC(C)CC1NC(=O)N(CC(=O)Nc2ccc(OCc3ccccc3)cc2)C1=O (stereo not drawn) the results were M1 PAM 2, CHO-K1 Ca antag -6, CHO-K1 Ca ag 4, M1 PAM parental 18, M1 ag 2 and M1 antag -2.
For CC(=O)N1CCc2cc(Br)cc(S(=O)(=O)N3CCN(C(=O)c4ccco4)CC3)c21 the results were M1 PAM -10, CHO-K1 Ca antag 24*, CHO-K1 Ca ag 1, M1 PAM parental -7, M1 ag -2 and M1 antag 18.
Screening CN(C)c1ccc(O)c2c1CC1CC3[C@@H](N(C)C)C(=O)C(C(N)=O)=C(O)[C@]3(O)C(=O)C1=C2O (stereo partly drawn) returned M1 PAM 8, CHO-K1 Ca antag 12, CHO-K1 Ca ag 0, M1 PAM parental -4, M1 ag -1 and M1 antag -28.
Cn1c(CCN2CCN(c3ccccn3)CC2)nc2cc(NS(=O)(=O)c3ccccc3)ccc21 was read as M1 PAM -23, CHO-K1 Ca antag -2, CHO-K1 Ca ag 9, M1 PAM parental 1, M1 ag 0 and M1 antag 69*.
Screening CCN1CCN(c2ncnc3scc(-c4ccc(C)c(C)c4)c23)CC1 returned M1 PAM -32, CHO-K1 Ca antag -3, CHO-K1 Ca ag 0, M1 PAM parental -6, M1 ag -11 and M1 antag 85*.
Cc1ccc(C(=O)CSC2=C(C#N)C(c3ccco3)C3=C(CCCC3=O)N2)cc1 (stereo not drawn) was read as M1 PAM 1, CHO-K1 Ca antag -7, CHO-K1 Ca ag 0, M1 PAM parental 8, M1 ag -7 and M1 antag -6.
